# Measured values from PubChem BioAssay (NCATS).
# Several values for one entry are separate records, joined by “and”; a condition that tells them apart may be missing. Identical values can stand only once. Inconclusive results are not listed. Entries that show only a call come without a potency. A number with no mark means an inactive call. Activity calls are given as the source filed them. Calls follow the shape of the dose curve; as a rule, active = well fitted curve in the direction sought with a large enough effect; inconclusive = small, poorly fitted or top-dose-only effect, or another doubt; inactive = no such curve, though single readings can be large; an effect the other way counts as inactive or inconclusive.
# How the values were obtained:
# [1] = biological target: Cytochrome P450 3A7 (Homo sapiens) (UniProt P24462); test: Cytochrome P450 family 3 subfamily A member 7 (CYP3A7) small molecule antagonists: luciferase biochemical qHTS assay (AID 1963596); also: nearly all actives have a fitted effect of over 40% in size; also: potency is read from the fitted curve at half-maximal effect
# Summary of the method: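 In this luminescent screen, enzyme and proluciferin substrate meet test compound for 10 min before NADPH regeneration solution drives a 1 h room-temperature reaction; detection reagent halts turnover and luminescence is read 20 min later.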
# [2] = Viability qHTS for spleen associated tyrosine kinase inhibitor (SYKi) naive MV4-11 cells (AID 1963823); also: nearly all actives have a fitted effect of over 40% in size; also: potency is read from the fitted curve at half-maximal effect
# Summary of the method: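 Luminescence from CellTiter-Glo, developed 10 min at room temperature, gave viability of MV4-11 cells never exposed to SYK inhibitor. Cells (500/well) had been incubated with compounds for 72 hr under standard culture conditions.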
# [3] = Cellular viability qHTS for adrenocortical cancer (ACC) cell line SW-13 (AID 1963989); conditions: SW-13 ACC cells viability, CellTiter-Glo, 48 h; activity (max response): hits give low values; also: nearly all actives have a fitted effect of over 65% in size; also: potency is read from the fitted curve at half-maximal effect;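 as to activity (max response): cells grown in serum-free medium with ITS supplement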
# Summary of the method: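 Here, serum-free SW-13 cultures were dosed up to 46 uM. Following 48 h, ATP-dependent luminescence (CellTiter-Glo) reported viable cells, and logistic modeling produced IC50 values.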
# [4] = Viability qHTS for spleen associated tyrosine kinase inhibitor (SYKi) drug resistant MV4-11 cells (AID 1963824); also: nearly all actives have a fitted effect of over 35% in size; also: potency is read from the fitted curve at half-maximal effect
# Summary of the method: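 SYK inhibitor-resistant MV4-11 AML cells, 500 per well, added to predispensed compounds and incubated 72 hr at 37 C, 5% CO2. Viability measured by CellTiter-Glo luminescence after 10 min at room temperature.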
# [5] = Cellular viability qHTS for adrenocortical cancer (ACC) cell line NCI-H295R (AID 1963990); also: nearly all actives have a fitted effect of over 60% in size; also: potency is read from the fitted curve at half-maximal effect
# Summary of the method: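 Viability of NCI-H295R after 48 h of treatment (final up to 46 uM) measured through cellular ATP luminescence.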
# [6] = Quantitative highthroughput screen to assess conditional lethalithy of P12 Ichikawa cells grown in Human Plasma-Like Medium with dialyzed fetal bovine serum (HPLM+ds) (AID 1963879); conditions: Potency: viability; also: nearly all actives have a fitted effect of over 35% in size; also: potency is read from the fitted curve at half-maximal effect; as to Viability: series mostly up to about 46 µM
# Summary of the method: (§1)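 Each medium arm—HPLM with 10% dialyzed FBS, or RPMI1640 with 5 mM glucose and 10% untreated or dialyzed FBS—was screened against an 11-point, 3-fold compound titration for 48 h at 37 °C, with CellTiter-Glo luminescence as endpoint.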
# [7] = Quantitative highthroughput screen to assess conditional lethalithy of P12 Ichikawa cells grown in RPMI1640 with untreated serum (RPMI+s) (AID 1963881); conditions: Potency: viability; also: nearly all actives have a fitted effect of over 35% in size; also: potency is read from the fitted curve at half-maximal effect; as to Viability: series mostly up to about 46 µM
# Summary of the method: as §1
# [8] = Quantitative highthroughput screen to assess conditional lethalithy of P12 Ichikawa cells grown in RPMI1640 with dialyzed fetal bovine serum (RPMI+ds) (AID 1963880); conditions: Potency: P12-Ichikawa viability; also: nearly all actives have a fitted effect of over 35% in size
# Summary of the method: as §1
# [9] = Quantitative highthroughput screen to assess conditional lethalithy of NOMO1 cells grown in Human Plasma-Like Medium with dialyzed fetal bovine serum (HPLM+ds) (AID 1963878); also: nearly all actives have a fitted effect of over 35% in size
# Summary of the method: as §1
# [10] = Quantitative highthroughput screen to assess conditional lethalithy of SEM cells grown in RPMI1640 with dialyzed fetal bovine serum (RPMI+ds) (AID 1963884)
# Summary of the method: as §1
# Cytochrome P450 3A7 (Homo sapiens), sequence (P24462 whole entry, looked up): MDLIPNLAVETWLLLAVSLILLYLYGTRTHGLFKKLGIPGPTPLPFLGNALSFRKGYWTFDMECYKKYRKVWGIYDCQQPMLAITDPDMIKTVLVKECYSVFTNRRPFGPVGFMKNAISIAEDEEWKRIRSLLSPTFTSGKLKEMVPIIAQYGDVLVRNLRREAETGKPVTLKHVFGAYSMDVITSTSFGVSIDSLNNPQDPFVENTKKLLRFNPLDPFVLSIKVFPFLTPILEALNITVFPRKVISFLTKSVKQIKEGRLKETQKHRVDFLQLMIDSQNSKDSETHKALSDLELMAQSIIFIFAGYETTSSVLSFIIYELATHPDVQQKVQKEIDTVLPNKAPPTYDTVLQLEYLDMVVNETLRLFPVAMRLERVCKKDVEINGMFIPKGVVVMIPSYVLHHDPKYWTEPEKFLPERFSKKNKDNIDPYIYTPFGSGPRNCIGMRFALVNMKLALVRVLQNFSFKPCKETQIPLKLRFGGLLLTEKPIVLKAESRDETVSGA
compound,measurement,setting,value
Cc1ccc([N+](=O)[O-])[c]2c1[O][Hg]2,Potency,[1],0.617 µM (active)
same,Potency,[2],0.0944 µM (active)
same,Potency,[3],0.231 µM (active)
O=C(O)COc1ccccc1,Potency,[1],inactive
same,Potency,[2],inactive
same,Potency,[4],inactive
same,activity (max response),[3],18.4%
same,Potency,[5],inactive
CCN(Cc1ccc(Cl)nc1)/C(=C/[N+](=O)[O-])NC,Potency,[1],inactive
same,Potency,[2],inactive
same,Potency,[4],inactive
same,activity (max response),[3],3.71%
same,Potency,[5],inactive
CC[N+](CC)(CC)CC,Potency,[1],inactive
same,Potency,[2],inactive
same,Potency,[4],inactive
same,activity (max response),[3],9.95%
same,Potency,[5],inactive
NCC(CC(=O)O)c1ccc(Cl)cc1 (configuration not stated),"activity change, negative = inhibition",[1],-9.7% [at 0.91 µM]
same,viability (% of control),[2],90.7% [at 0.588 µM]
same,"viability, % of control",[4],103% [at 0.588 µM]
same,activity (max response),[3],-6.89%
same,"activity change, negative = viability loss",[5],-4.36% [at 0.587 µM]
Sc1ccccc1Cl,Potency,[1],inactive
same,Potency,[4],inactive
COC(=O)C(Cl)C(=O)OC,Potency,[1],inactive
same,Potency,[2],inactive
same,Potency,[4],inactive
same,Potency,[5],inactive
CC1OC(C)OC(C)O1 (configuration not stated),Potency,[1],inactive
same,Potency,[2],inactive
same,Potency,[4],inactive
same,activity (max response),[3],14%
same,Potency,[5],inactive
C[C@@H](CN1CCC(n2c(=O)[nH]c3cc(Br)ccc32)CC1)NC(=O)[C@@H]1C[C@H]1c1ccccc1,Potency,[1],inactive
same,Potency,[4],6.51 µM (active)
Cc1cc(C(=O)CN2CCCC2)c(C)n1-c1ccc(F)cc1,Potency,[1],inactive
same,Potency,[4],16.4 µM (active)
O=C1CN=C(c2cccc(Br)c2)c2oc3ccccc3c2N1,Potency,[1],inactive
same,Potency,[4],7.31 µM (active)
O=c1[nH]c2ccccc2n1C1CCNCC1,Potency,[1],inactive
same,Potency,[4],inactive
same,Potency,[5],inactive
[N-]=[N+]=CC(=O)OC[C@H](N)C(=O)O,Potency,[1],inactive
same,Potency,[4],inactive
same,activity (max response),[3],-8.61%
same,Potency,[5],inactive
COCC1(CO)C(=O)C2CCN1CC2 (configuration not stated),Potency,[1],inactive
same,Potency,[6],11.8 µM (active)
same,Potency,[7],16.6 µM (active)
c1cc2c(c(N3CCNCC3)c1)OCCO2,Potency,[1],inactive
same,Potency,[4],inactive
same,activity (max response),[3],-0.802%
C[C@H]1O[C@@H](O[C@H]2[C@@H](O)C[C@H](O[C@H]3[C@@H](O)C[C@H](O[C@H]4CC[C@@]5(C)[C@H](CC[C@@H]6[C@@H]5CC[C@]5(C)[C@@H](C7=CC(=O)OC7)CC[C@]65O)C4)O[C@@H]3C)O[C@@H]2C)C[C@H](O)[C@@H]1O,Potency,[1],inactive
same,Potency,[4],47.3 nM (active) and 38.5 nM (active)
same,Potency,[3],0.0184 µM (active)
same,Potency,[5],0.0651 µM (active)
c1ccc(N2CCNCC2)cc1,Potency,[1],inactive
same,Potency,[4],inactive
same,activity (max response),[3],12.6%
same,Potency,[5],inactive
O=[N+]([O-])c1c(Cl)c(Cl)cc(Cl)c1Cl,Potency,[1],inactive
same,activity (max response),[3],-0.162%
C[C@]12CC[C@H]3[C@@H](CC=C4C[C@@H](O)CC[C@@]43C)[C@@H]1CC[C@@H]2O,Potency,[1],inactive
same,activity (max response),[3],5.93%
C#C[C@]1(O)CC[C@H]2[C@@H]3CCC4=CC(=O)CCC4=C3C=C[C@@]21CC,Potency,[1],inactive
same,Potency,[4],inactive
same,activity (max response),[3],13.9%
same,Potency,[5],inactive
CCC1(c2cccc(O)c2)CCCCN(C)C1 (configuration not stated),Potency,[1],inactive
same,Potency,[4],inactive
same,activity (max response),[3],-10.4%
CC(C)NCC(O)c1ccccc1Cl (configuration not stated),Potency,[1],inactive
same,Potency,[4],inactive
same,Potency,[5],inactive
Nc1ccccc1C(=O)OCC(O)CO (configuration not stated),Potency,[1],inactive
same,Potency,[4],inactive
same,activity (max response),[3],6.9%
CC1=C(C(=O)O)N2C(=O)[C@@H](N)[C@H]2SC1,Potency,[1],inactive
same,activity (max response),[3],6.68%
COc1ccc(C(CN(C)C)C2(O)CCCCC2)cc1 (configuration not stated),Potency,[1],inactive
same,Potency,[4],inactive
same,Potency,[6],inactive
same,activity (max response),[3],0.648%
same,Potency,[5],inactive
Nc1ccncc1,Potency,[1],inactive
same,Potency,[4],inactive
same,activity (max response),[3],11.8%
same,Potency,[5],inactive
CCN(CC)C(=O)c1ccc(C2=CC3(CCNCC3)Oc3cccc(O)c32)cc1,Potency,[1],inactive
same,Potency,[6],inactive
same,Potency,[8],inactive
same,Potency,[5],inactive
N#CC(O[C@@H]1O[C@H](CO[C@@H]2O[C@H](CO)[C@@H](O)[C@H](O)[C@H]2O)[C@@H](O)[C@H](O)[C@H]1O)c1ccccc1 (some centres not stated),Potency,[1],inactive
same,activity (max response),[3],-16.1%
same,Potency,[5],inactive
CC(CC(C(N)=O)(c1ccccc1)c1ccccc1)N(C)C (configuration not stated),Potency,[1],inactive
same,Potency,[4],inactive
same,activity (max response),[3],5.97%
same,Potency,[5],inactive
CN1C(=O)[C@@H](NC(=O)c2cc3ccccc3[nH]2)N=C(c2ccccc2)c2ccccc21,Potency,[1],inactive
same,Potency,[4],4.22 µM (active)
same,activity (max response),[3],-6.85%
same,Potency,[5],inactive
O=[N+]([O-])O[C@H]1CO[C@H]2[C@@H]1OC[C@H]2O[N+](=O)[O-],Potency,[1],inactive
same,Potency,[4],inactive
same,activity (max response),[3],12.6%
same,Potency,[5],inactive
C[C@H]1CNCCc2ccc(Cl)cc21,Potency,[1],inactive
same,Potency,[4],inactive
same,activity (max response),[3],-1.47%
CC(C)(C)NC[C@H](O)c1ccc(O)cc1Cl,Potency,[1],inactive
same,Potency,[4],inactive
same,activity (max response),[3],9.97%
same,Potency,[5],inactive
COc1cccc([C@@]2(O)CCCC[C@@H]2CN(C)C)c1,Potency,[1],inactive
same,Potency,[4],inactive
same,activity (max response),[3],2.96%
same,Potency,[5],inactive
C[C@H](N)[C@H](O)c1ccc(O)c(O)c1,Potency,[1],inactive
same,Potency,[4],inactive
same,activity (max response),[3],5.15%
same,Potency,[5],inactive
COCCOCCO,Potency,[1],inactive
same,Potency,[4],inactive
same,activity (max response),[3],-1.21%
same,Potency,[5],inactive
O=C(O)CCCOc1ccc(Cl)cc1Cl,Potency,[1],inactive
same,activity (max response),[3],-0.391%
CCCCCCC(=O)CCCCCC/C=C/C[C@@H](O)[C@H](O)[C@@](N)(CO)C(=O)O,Potency,[1],inactive
same,Potency,[4],inactive
same,activity (max response),[3],-4.81%
same,Potency,[5],inactive
CC(C)N(CCNC(=O)CN1CCCC1=O)C(C)C,Potency,[1],inactive
same,Potency,[4],inactive
same,Potency,[9],inactive
same,Potency,[6],inactive
same,Potency,[8],inactive
same,Potency,[7],inactive
same,Potency,[10],inactive
C[C@H]1C(=O)O[C@@H]2CCN3CC=C(COC(=O)[C@](C)(O)[C@]1(C)O)[C@H]23,Potency,[1],inactive
same,Potency,[4],inactive
same,activity (max response),[3],-4.54%
CC(C)N(CCC(C(N)=O)(c1ccccc1)c1ccccn1)C(C)C (configuration not stated),Potency,[1],inactive
same,Potency,[4],inactive
same,activity (max response),[3],4.36%
same,Potency,[5],inactive
